Screening results: PubChem, Fisher Drug Discovery Resource Center
This is a sample that favours compounds with a hit; in the whole collection about 0.24% have one here.
hcGAS lum – blocks human cGAS activity; Q8N884; recombinant h-cGAS, ATP depletion, Kinase-Glo luminescence; inhibition, % at 12.5 µM; 290,000 tested, 0.081% active; AID 1259398
mcGAS inh – blocks mouse cGAS activity | recombinant cGAS, Kinase-Glo ATP depletion luminescence | AID 1259399 | inhibition, % at 12.5 µM | Q8C6L5 | 160,000 tested, 0.15% active
NPYLR7 ag – mosquito NPYLR7 agonism. 270,000 tested, 0.15% active. HEK293T NPYLR7/Galpha15, GCaMP6s calcium fluorescence. activation, % at 10 µM; in the data active = activation above about 40%
Large screens that a line does not name were inactive; ! = not active in a repeat. Rule as the data show it, unless noted: active = inhibition above about 40%; inactive = the rest.

CCc1nc(COC(=O)c2cc(Br)c[nH]2)cs1	none (no result: mcGAS inh)
COCC1CCCN(C(=O)c2ccc(N3CCCCCCC3)nc2)C1 (configuration not stated)	none (no result: mcGAS inh)
O=c1[nH]c2ccc(Cl)cc2o1	none (no result: mcGAS inh)
CCOC(=O)c1cc(O)c(C(=O)OCC)s1	NPYLR7 ag 62!
N#C/C(=C/c1ccc(N2CCCCC2)cc1F)c1ccc(C(=O)O)cc1	none
CCOc1ccc(/C=C2N=C(/C=C/c3ccc(C)cc3)OC\2=O)cc1	none (no result: mcGAS inh)
O=c1c(O)cc([C@H]2Oc3cc(O)cc(O)c3C[C@H]2O)cc2c([C@H]3Oc4cc(O)cc(O)c4C[C@H]3O)cc(O)c(O)c12	none (no result: mcGAS inh)
Cc1ccc(NCCNS(=O)(=O)c2ccc3cccc4c3c2CC4)nn1	none
COC(=O)c1c(C)cc(OC(=O)c2c(C)cc(O)c(C=O)c2O)c(C)c1O	none (no result: NPYLR7 ag)
CC(NC(=O)Nc1ccc(N2CCOCC2)nc1)c1cccc(OC(F)F)c1 (configuration not stated)	none (no result: mcGAS inh)
CCCS(=O)(=O)N1CCN=C1SCc1cc(C)ccc1C	none
O=C(NC1CCSCC1)c1ccc(-n2ccc(C(F)(F)F)n2)cc1	none (no result: mcGAS inh)
CCOC(=O)c1sc(NC(=O)c2cc(C)no2)nc1C	none
CCc1nc2n(n1)C(=O)C(C(c1ccc(Cl)cc1Cl)N1CCC(C(N)=O)CC1)S2 (configuration not stated)	none
O=c1[nH]c2c(Cl)c(Cl)c(Cl)cc2o1	hcGAS lum 49, mcGAS inh 82
OCc1csc(N2CCCC(CO)(CCc3ccccc3)C2)n1 (configuration not stated)	none (no result: mcGAS inh)
Cc1cc2nc3c(=O)[nH]c(=O)nc-3n(CC(O)C(O)C(O)CO)c2cc1C (configuration not stated)	NPYLR7 ag 172.5 (no result: mcGAS inh)
COC(=O)CCC(=O)c1ccc(Br)s1	none
CC(C)Oc1ccc(S(=O)(=O)N2CCCCC2)cc1NC(=O)CCl	none (no result: mcGAS inh)
N#CC(=Cc1ccc(Cl)cc1Cl)C(N)=S	mcGAS inh 67
Oc1cc2c(cc1O)C1c3ccc(O)c(O)c3OCC1(O)C2 (configuration not stated)	mcGAS inh 50
CCOC(=O)c1ccc(N=Cc2c(C(F)(F)F)[nH]n(-c3nc4ccccc4s3)c2=O)cc1	none (no result: mcGAS inh)
O=C(NCCSc1ccc(Cl)cc1)c1ccc2c(=O)n3c(nc2c1)CCC3	NPYLR7 ag 82 (no result: mcGAS inh)
O=C(CN1CCCC1c1ccccc1)NCc1ccccc1 (configuration not stated)	none (no result: mcGAS inh)
NC1CCN(c2ccccc2C(=O)N2CCN(c3ccccn3)CC2)CC1	none (no result: mcGAS inh)
Cc1cc(=O)n2[nH]cc(-c3ccc(F)cc3)c2n1	none (no result: mcGAS inh)
CC(=O)C1=NN(c2ccccc2)C2C(=O)N(c3ccc(Br)cc3)C(=O)C12 (configuration not stated)	none
COc1cccc(-c2nc3ccc(Br)cn3c2NCc2ccccc2)c1	mcGAS inh 89!
N#C/C(=C/c1ccc(N2CCCCC2)o1)c1cccc(F)c1	NPYLR7 ag 63 (no result: mcGAS inh)
Cc1cc(O)c(C=O)c(O)c1C(=O)O	hcGAS lum 55.7 (no result: mcGAS inh)
